As a reminder, the AC50 is the concentration at which the activity in the assay is half-maximal.

Experiment [1] in a line: ATG_PXRE_CIS: Attagene CIS-FACTORIAL HepG2 Assay for human Pregnane X Receptor Element (PXRE) (AID 2282957). The conditions noted are these: HepG2 Attagene CIS-FACTORIAL PXRE reporter, mRNA; actives raise or lower the signal. Summed up: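 HepG2 cells transiently transfected with cis-regulated multiple reporter transcription units; endogenous factor activity measured as reporter mRNA 24 h after dosing. RT-PCR, fluorescent primer extension, HpaI digestion, capillary electrophoresis; bidirectional fit versus DMSO baseline.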

Experiment [2] in a line: ATG_RORE_CIS: Attagene CIS-FACTORIAL HepG2 Assay for human RAR-related Orphan Receptor Element (RORE) (AID 2282959). The note with it: HepG2 Attagene cis-factorial RORE reporter, mRNA; actives raise or lower the signal. Summed up: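 A 24-hour exposure of transfected HepG2 hepatoma cells precedes RNA isolation and reporter RT-PCR. Labeled products are digested with HpaI and resolved by capillary electrophoresis, with gain or loss of signal scored relative to DMSO.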

Experiment [3] can be described thus: ATG_Sox_CIS: Attagene CIS-FACTORIAL HepG2 Assay for human SRY-box transcription factor (SOX) (AID 2282960). The conditions noted are these: HepG2 Attagene cis-factorial SOX reporter, mRNA; actives raise or lower the signal. Summed up:
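HepG2, cis reporter units, 24 h exposure. Reporter mRNA: RT-PCR → FAM labelling → HpaI → CE fluorescence. Bidirectional fit vs DMSO.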

Experiment [4] deals with Transcription factor Sp1 (Homo sapiens) (UniProt P08047). The experiment can be described thus: ATG_Sp1_CIS: Attagene CIS-FACTORIAL HepG2 Assay for human Specificity Protein 1 (Sp1) (AID 2282961). The conditions noted are these: HepG2 Sp1 cis-reporter transcription, actives raise or lower the signal. The gist of the method:
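Liver-derived HepG2 cells, cis-element reporter library, 24 h treatment; RNA isolated, cDNA amplified with reporter-specific primers, FAM-labeled fragments sized on capillary analyzer. DMSO baseline, bidirectional curve fit.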

Experiment [5] can be described thus: ATG_SREBP_CIS: Attagene CIS-FACTORIAL HepG2 Assay for human Sterol Regulatory Element Binding (SREBP) (AID 2282962). The conditions noted are these: HepG2 Attagene cis-factorial SREBP reporter, mRNA; actives raise or lower the signal. The gist of the method:
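Transfected HepG2 (cis-regulated reporter library, endogenous TFs) → compound 24 h → total RNA → oligo(dT) RT → reporter-specific PCR → FAM primer extension, HpaI cut → CE fluorescence. Fit bidirectional vs DMSO.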

For experiment [6], the target named is Signal transducer and activator of transcription 3 (Homo sapiens) (UniProt P40763). In words: ATG_STAT3_CIS: Attagene CIS-FACTORIAL HepG2 Assay for human Signal Transducer and Activator of Transcription 3 (STAT3) (AID 2282963). The conditions noted are these: HepG2, Attagene cis-factorial STAT3 reporter transcription; actives raise or lower the signal. Summed up: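 HepG2 cells transiently transfected with cis-element-driven multiple reporter transcription units; after 24 h chemical exposure, reporter mRNA measured by RT-PCR, 6-FAM primer-extension labelling, HpaI digestion and capillary electrophoresis. Bidirectional fitting versus DMSO baseline.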
Chain of Signal transducer and activator of transcription 3 (Homo sapiens) (P40763 whole entry, looked up): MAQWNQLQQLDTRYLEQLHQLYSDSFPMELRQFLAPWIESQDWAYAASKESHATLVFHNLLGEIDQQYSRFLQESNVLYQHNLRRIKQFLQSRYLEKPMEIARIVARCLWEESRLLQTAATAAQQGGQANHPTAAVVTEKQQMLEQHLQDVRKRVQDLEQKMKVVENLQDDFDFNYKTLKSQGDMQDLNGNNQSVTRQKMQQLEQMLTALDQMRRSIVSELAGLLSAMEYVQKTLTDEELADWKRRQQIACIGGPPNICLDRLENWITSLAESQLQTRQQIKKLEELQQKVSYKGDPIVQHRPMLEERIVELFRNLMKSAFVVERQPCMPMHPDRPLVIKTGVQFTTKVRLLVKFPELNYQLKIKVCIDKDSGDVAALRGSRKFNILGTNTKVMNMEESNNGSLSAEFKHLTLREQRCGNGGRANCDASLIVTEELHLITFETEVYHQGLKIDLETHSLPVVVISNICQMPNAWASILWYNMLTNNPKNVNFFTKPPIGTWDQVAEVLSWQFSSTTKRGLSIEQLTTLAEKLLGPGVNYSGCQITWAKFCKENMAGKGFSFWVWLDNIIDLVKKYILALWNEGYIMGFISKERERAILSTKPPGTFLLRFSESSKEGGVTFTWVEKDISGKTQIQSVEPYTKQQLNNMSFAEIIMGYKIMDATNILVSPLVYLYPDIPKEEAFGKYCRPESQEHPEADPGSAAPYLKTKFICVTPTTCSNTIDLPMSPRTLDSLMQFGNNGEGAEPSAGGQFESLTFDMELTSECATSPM

Experiment [7] can be described thus: ATG_TA_CIS: Attagene CIS-FACTORIAL HepG2 Assay for human TA Basal Promoter (AID 2282964). The note with it: HepG2 Attagene CIS-factorial TA basal promoter reporter; actives raise or lower the signal. The gist of the method:
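Fluorescence from labelled RT-PCR reporter fragments, separated by capillary electrophoresis, gives the signal. Cells: HepG2 transiently carrying multiple reporter units, 24 h chemical dosing. Gain or loss relative to DMSO.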

Experiment [8] in a line: ATG_TCF_b_cat_CIS: Attagene CIS-FACTORIAL HepG2 Assay for human T-Cell-Factor with beta-catenin (TCF/b-cat) (AID 2282965). The note with it: HepG2 TCF/beta-catenin cis-reporter transcription, actives raise or lower the signal. The gist of the method:
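HepG2 cells transiently transfected with multiple cis-promoter-regulated reporter transcription units, so endogenous transcription factor activity is measured. Reporter mRNA read 24 hours after dosing by RT-PCR, fluorescent labelling and capillary electrophoresis; bidirectional fitting against DMSO.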

Experiment [9] is described as follows: ATG_TAL_CIS: Attagene CIS-FACTORIAL HepG2 Assay for human TAL Basal Promoter (AID 2282966).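 Also: background control endpoint measuring basal TAL promoter reporter mRNA not a specific factor.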 The note with it: HepG2 Attagene cis-factorial TAL promoter reporter; actives raise or lower the signal. Summed up:
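HepG2 cells were transiently transfected with promoter-driven multiplexed reporter units and dosed for 24 h. Reporter mRNA was measured by RT-PCR with capillary electrophoresis fluorescence; bidirectional fits used DMSO as baseline, serving as a background control.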

Experiment [10] is described as follows: ATG_VDRE_CIS: Attagene CIS-FACTORIAL HepG2 Assay for human Vitamin D Receptor Element (VDRE) (AID 2282968). The conditions noted are these: HepG2 VDRE cis-reporter transcription, actives raise or lower the signal. Summed up:
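HepG2 cells transiently transfected with cis-element reporter units, dosed 24 h; reporter mRNA measured by RT-PCR, 6-FAM labeling, HpaI digestion and capillary electrophoresis. Activity fitted bidirectionally against DMSO baseline.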

The target of experiment [11] is Nuclear receptor subfamily 1 group I member 3 (Homo sapiens) (UniProt Q14994). The experiment can be described thus: ATG_CAR_TRANS: Attagene TRANS-FACTORIAL HepG2 Assay for human Constitutive Androstane Receptor (CAR) (AID 2282969; active = hit-call score of the fitted dose curve at least 0.9, where 1 is the maximum;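 also: activators raise reporter mRNA above DMSO so AC50 marks induction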). The conditions noted are these: HepG2 Attagene TRANS-FACTORIAL CAR reporter. The gist of the method:
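HepG2 cells transiently transfected with multiplexed GAL4-UAS reporter units expressing chimeric NR-Gal4 proteins; compound exposure 24 h. Reporter mRNA measured by RT-PCR, 6-FAM labelling, HpaI digestion and capillary electrophoresis; gain-of-signal fitted against DMSO baseline.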

The target in experiment [12] is Estrogen receptor (Homo sapiens) (UniProt P03372). The experiment can be described thus: ATG_ERa_TRANS: Attagene TRANS-FACTORIAL HepG2 Assay for human Estrogen Receptor alpha (ERa) (AID 2282970; active = hit-call score of the fitted dose curve at least 0.9, where 1 is the maximum). The note with it: HepG2 Attagene TRANS ERa GAL4 reporter, mRNA. Summed up: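 HepG2 cells transiently transfected with multiplexed GAL4-UAS reporter units; ERa activity read via exogenous chimeric NR-Gal4 protein. After 24 hour compound exposure, reporter mRNA measured by RT-PCR with 6-FAM labelling and capillary electrophoresis; gain-of-signal fitted relative to DMSO.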
Chain of Estrogen receptor (Homo sapiens) (P03372 whole entry, looked up, the tested form may be a part): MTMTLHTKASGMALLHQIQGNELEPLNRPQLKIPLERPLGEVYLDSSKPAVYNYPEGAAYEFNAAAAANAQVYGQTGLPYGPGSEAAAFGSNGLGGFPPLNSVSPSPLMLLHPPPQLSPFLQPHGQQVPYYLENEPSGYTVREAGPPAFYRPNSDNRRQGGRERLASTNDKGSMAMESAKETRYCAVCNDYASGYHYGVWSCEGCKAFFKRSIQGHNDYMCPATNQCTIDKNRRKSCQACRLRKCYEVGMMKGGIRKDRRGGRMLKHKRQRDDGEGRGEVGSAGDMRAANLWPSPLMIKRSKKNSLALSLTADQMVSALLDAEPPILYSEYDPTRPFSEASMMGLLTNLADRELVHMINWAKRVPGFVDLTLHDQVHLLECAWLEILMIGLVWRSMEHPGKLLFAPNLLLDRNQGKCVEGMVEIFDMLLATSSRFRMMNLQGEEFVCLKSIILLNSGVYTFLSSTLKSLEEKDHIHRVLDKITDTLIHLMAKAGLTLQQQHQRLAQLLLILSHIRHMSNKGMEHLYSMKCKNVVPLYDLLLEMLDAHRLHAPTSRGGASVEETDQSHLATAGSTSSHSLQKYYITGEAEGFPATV

The target of experiment [13] is X-box-binding protein 1 (Homo sapiens) (UniProt P17861). The experiment can be described thus: ATG_Xbp1_CIS: Attagene CIS-FACTORIAL HepG2 Assay for human X-box Binding Protein 1 (XBP1) (AID 2282972). The conditions noted are these: HepG2 XBP1 cis-element reporter, Attagene multiplex; actives raise or lower the signal. The gist of the method: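 HepG2, transient MRTU transfection (cis-promoter driven), 24 h compound exposure. Total RNA → oligo(dT) RT → PCR → 6-FAM labeling → HpaI cut → CE. Bidirectional fit vs DMSO.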
Chain of X-box-binding protein 1 (Homo sapiens) (P17861 whole entry, looked up): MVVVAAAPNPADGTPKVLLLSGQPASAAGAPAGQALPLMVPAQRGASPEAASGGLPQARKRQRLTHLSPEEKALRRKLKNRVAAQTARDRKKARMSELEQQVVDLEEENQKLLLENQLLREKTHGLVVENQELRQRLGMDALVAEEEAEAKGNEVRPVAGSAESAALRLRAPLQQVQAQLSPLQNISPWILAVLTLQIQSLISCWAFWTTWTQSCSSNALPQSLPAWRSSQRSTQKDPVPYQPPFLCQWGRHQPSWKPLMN

In experiment [14] the target is Estrogen-related receptor gamma (Homo sapiens) (UniProt P62508). The experiment can be described thus: ATG_ERRg_TRANS: Attagene TRANS-FACTORIAL HepG2 Assay for human Estrogen-Related Receptor gamma (ERRg) (AID 2282977; active = hit-call score of the fitted dose curve at least 0.9, where 1 is the maximum;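 also: hits increase reporter signal over DMSO so potencies reflect activators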). The conditions noted are these: HepG2 Attagene TRANS reporter, ERRg transactivation. Summed up: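 HepG2 cells transiently transfected with multiplexed GAL4-UAS reporter units and chimeric NR-Gal4 constructs were exposed to test chemicals for 24 h. Reporter mRNA was measured by RT-PCR, 6-FAM primer extension, HpaI digestion and capillary electrophoresis; gain-of-signal versus DMSO.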
Chain of Estrogen-related receptor gamma (Homo sapiens) (P62508 whole entry, looked up, the tested form may be a part): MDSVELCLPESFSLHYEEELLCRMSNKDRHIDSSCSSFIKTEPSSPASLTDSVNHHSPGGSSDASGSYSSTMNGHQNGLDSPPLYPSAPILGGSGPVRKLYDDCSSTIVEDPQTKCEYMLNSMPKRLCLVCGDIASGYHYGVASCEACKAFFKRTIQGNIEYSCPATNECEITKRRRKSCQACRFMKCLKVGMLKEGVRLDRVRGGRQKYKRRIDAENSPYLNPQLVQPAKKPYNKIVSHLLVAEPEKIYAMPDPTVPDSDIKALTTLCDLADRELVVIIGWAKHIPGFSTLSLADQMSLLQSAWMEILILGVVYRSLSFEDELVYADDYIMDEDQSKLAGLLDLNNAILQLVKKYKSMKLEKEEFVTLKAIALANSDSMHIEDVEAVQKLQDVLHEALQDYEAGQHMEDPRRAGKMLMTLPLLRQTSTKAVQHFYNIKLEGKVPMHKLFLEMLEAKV

Experiment [15] in a line: ATG_PPRE_CIS: Attagene CIS-FACTORIAL HepG2 Assay for human Peroxisome Proliferator-activated Response Element (PPRE) (AID 2282958). The note with it: HepG2 PPRE cis-element reporter, Attagene transcription factor profiling; actives raise or lower the signal. The gist of the method: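 PPRE activity in HepG2: transient cis-reporter transfection, 24 h compound incubation, reporter mRNA by RT-PCR and CE fluorescence; gain/loss fitted against DMSO.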

The nature of experiment [16]: ATG_M_19_TRANS: Attagene TRANS-FACTORIAL HepG2 Assay for M19 Transcription Factor (Internal Marker) (AID 2282974; active = hit-call score of the fitted dose curve at least 0.9, where 1 is the maximum). The conditions noted are these: HepG2 Attagene TRANS-FACTORIAL M19 internal marker reporter. The gist of the method: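 Transfected HepG2 (GAL4-UAS MRTUs), 24 h compound, TriZol RNA, DNase-treated RT, reporter PCR, FAM label, HpaI digest, CE fluorescence; gain vs DMSO.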

The nature of experiment [17]: ATG_GAL4_TRANS: Attagene TRANS-FACTORIAL HepG2 Assay for GAL4 (Internal Marker) (AID 2282976; active = hit-call score of the fitted dose curve at least 0.9, where 1 is the maximum). The note with it: HepG2 Attagene TRANS GAL4 internal marker reporter. The gist of the method: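 HepG2 cells transiently transfected with multiplexed GAL4-UAS reporter constructs were dosed for 24 h. Reporter mRNA was measured by RT-PCR, 6-FAM primer extension, HpaI digestion and capillary electrophoresis, and gain of signal was fitted relative to DMSO.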

Experiment [18] is described as follows: ATG_TGFb_CIS: Attagene CIS-FACTORIAL HepG2 Assay for human Transforming Growth Factor (TGF) (AID 2282967). The note with it: HepG2 Attagene CIS TGFb reporter, mRNA transcription; actives raise or lower the signal. The gist of the method:
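Bidirectional fitting relative to DMSO gave the endpoint. Underlying data: reporter mRNA from HepG2 cells carrying transiently transfected cis-regulated reporter constructs, harvested 24 h after dosing and analyzed by RT-PCR and capillary electrophoresis.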

Results filed as inconclusive are left out. Calls of active or inactive are those of the source. The calls were made as follows, unless noted: active = hit-call score of the fitted dose curve at least 0.9, where 1 is the maximum; inactive = score below 0.9.

Chain of Transcription factor Sp1 (Homo sapiens) (P08047 whole entry, looked up, the tested form may be a part): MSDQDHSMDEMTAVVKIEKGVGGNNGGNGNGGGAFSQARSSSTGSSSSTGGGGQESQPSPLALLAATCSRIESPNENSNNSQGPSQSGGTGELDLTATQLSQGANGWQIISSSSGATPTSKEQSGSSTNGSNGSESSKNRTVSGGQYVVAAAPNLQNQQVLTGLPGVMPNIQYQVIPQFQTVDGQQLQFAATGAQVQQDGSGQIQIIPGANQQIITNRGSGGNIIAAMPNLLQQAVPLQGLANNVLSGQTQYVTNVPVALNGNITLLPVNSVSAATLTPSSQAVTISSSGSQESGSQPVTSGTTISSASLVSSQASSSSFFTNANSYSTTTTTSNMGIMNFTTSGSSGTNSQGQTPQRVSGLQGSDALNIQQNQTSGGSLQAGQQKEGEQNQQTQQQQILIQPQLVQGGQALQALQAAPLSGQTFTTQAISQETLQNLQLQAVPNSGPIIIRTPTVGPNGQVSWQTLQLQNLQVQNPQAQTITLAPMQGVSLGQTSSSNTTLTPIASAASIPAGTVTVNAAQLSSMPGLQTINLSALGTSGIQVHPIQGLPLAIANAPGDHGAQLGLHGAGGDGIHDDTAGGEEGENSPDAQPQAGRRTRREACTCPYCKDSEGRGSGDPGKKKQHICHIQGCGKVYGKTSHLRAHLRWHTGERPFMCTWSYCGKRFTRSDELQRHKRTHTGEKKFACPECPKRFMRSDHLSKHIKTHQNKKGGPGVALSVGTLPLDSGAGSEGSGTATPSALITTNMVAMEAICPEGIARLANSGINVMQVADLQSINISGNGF
Chain of Nuclear receptor subfamily 1 group I member 3 (Homo sapiens) (Q14994 whole entry, looked up, the tested form may be a part): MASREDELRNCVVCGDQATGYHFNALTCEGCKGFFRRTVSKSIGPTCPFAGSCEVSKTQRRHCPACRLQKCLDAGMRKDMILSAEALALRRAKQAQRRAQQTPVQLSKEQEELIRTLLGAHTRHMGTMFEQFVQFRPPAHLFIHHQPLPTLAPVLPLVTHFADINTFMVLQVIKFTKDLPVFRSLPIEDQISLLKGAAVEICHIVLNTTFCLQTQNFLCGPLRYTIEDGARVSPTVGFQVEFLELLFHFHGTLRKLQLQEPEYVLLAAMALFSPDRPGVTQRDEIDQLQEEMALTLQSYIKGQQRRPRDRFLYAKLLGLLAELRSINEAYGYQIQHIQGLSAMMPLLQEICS

As to `C=CCOc1c(Br)cc(Br)cc1Br`, the AC50 in experiment [1] is 12.7 µM (active); in experiment [10], 23.7 µM (active); in experiment [12] it was 15.7 µM (active). For the same compound, the result in experiment [2], in [3], in experiment [4], in experiment [5], in experiment [6] and in experiment [7] was inactive. Further, the result in experiment [8], in [9], in experiment [11], in experiment [13] and in [14] was inactive.
Turning to `CC(CC=O)c1ccccc1` (stereo not given), the figures for the AC50 in experiment [1] and in experiment [10] were 4.15 µM (active) and 7.03 µM (active), respectively. Also, the call in experiment [15], in [3], in [4], in experiment [5], in experiment [6] and in experiment [7] was inactive. Also, the compound was called inactive in experiment [8], in experiment [9], in experiment [12], in experiment [13], in experiment [16] and in [17].
On to `CC=C1CC2C=CC1C2` (stereo not given), for which, in [1], the AC50 is 3.1 µM (active). Moreover, the result in [15], in [2], in experiment [3], in experiment [4], in experiment [5] and in experiment [6] was inactive. Further, the outcome in experiment [7], in [8], in experiment [9], in experiment [18], in experiment [10] and in experiment [13] was inactive. In experiment [16], the compound was classed as inactive.
Turning to `C=C[Si](C)(C)O[Si](C)(C)C=C`, the AC50 in experiment [1] was 27.9 µM (active). Also, the compound was called inactive in experiment [2], in experiment [3], in experiment [4], in [5], in [6] and in experiment [7]. In addition, the compound was called inactive in experiment [9], in experiment [18], in experiment [13], in experiment [16] and in experiment [17].
As to `O=C1CCCCCN1SSN1CCCCCC1=O`, the outcome in experiment [1], in experiment [15], in [2], in experiment [6], in experiment [7] and in [8] was inactive. The result in experiment [9], in experiment [18], in [10], in [11], in [12] and in experiment [17] was inactive. Also, the compound was classed as inactive in [14]. Moreover, the AC50 in experiment [3] was 183 µM (active); in experiment [4], 167 µM (active); in experiment [5], 161 µM (active); in experiment [13] it was 187 µM (active).
Take `Cn1c(=O)[nH]c2ncn(C)c2c1=O`: the call in experiment [1], in experiment [15], in experiment [3], in experiment [4], in [5] and in experiment [6] was inactive. Besides, the result in [7], in experiment [8], in [9], in [18], in [10] and in experiment [12] was inactive. For the same compound, the outcome in experiment [13] and in [17] was inactive.

These data come from PubChem BioAssay (EPA / NIEHS).
